Shown are actives, neighbours in structure and some others; about 3.7% of the full set was active somewhere.
HTT promoter inh: HTT promoter inhibition | HEK293 HTT promoter firefly luciferase reporter, 24 h | Potency, µM (top dose mostly 57.5 µM), for the others: at the top dose activity change, negative = inhibition, most hits filed as inhibitors | 48,000 tested, 0.93% active; note: potency is the fitted concentration of half-maximal effect; nearly all actives have a fitted effect of over 50% in size
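Firefly luciferase signal from promoter-reporter HEK293 cells was scaled between vehicle (0%) and zero RLU (-100%). Compounds were tested at final concentrations of up to 57.5 uM over 24 h at 37 degrees C. PTC124 at 50 uM final served as control inhibitor.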
HTT-AS act: activators of huntingtin-antisense promoter activity. HEK293 HTT-AS promoter firefly luciferase reporter, 24 h; response scale: percent change from vehicle, -100% = no light. Potency, µM (highest dose often 57.5 µM), without a hit: top-dose activity change, positive = activation, usual class: activators. 48,000 tested, 0.24% active. AID 1508624; note: potency is the fitted concentration of half-maximal effect; nearly all actives have a fitted effect of over 55% in size
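HEK293 luciferase promoter-reporter cells (2,500/well) plated 24 h, then compounds added at up to 57.5 uM final for 24 h at 37 °C. Firefly luminescence by Dual-Glo, normalized to vehicle (0%) and zero RLU (-100%).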
DRV1 agonist: GPR32 (DRV1) agonism, beta-arrestin recruitment. O75388. CHO-K1 GPR32 beta-arrestin PathHunter luminescence, 90 min; zero percent set by DMSO-only wells. activation, % at 76.9 µM. 48,000 tested, 2.5% active. AID 1346428;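 active = activation of at least 60% and not above a set upper limit, about 1 call in 100 departs from these limits; inconclusive = activation of 40% to 60%, or above that upper limit; inactive = activation under 40%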; note: 0% is about no effect
Target sequence (O75388 whole entry, looked up): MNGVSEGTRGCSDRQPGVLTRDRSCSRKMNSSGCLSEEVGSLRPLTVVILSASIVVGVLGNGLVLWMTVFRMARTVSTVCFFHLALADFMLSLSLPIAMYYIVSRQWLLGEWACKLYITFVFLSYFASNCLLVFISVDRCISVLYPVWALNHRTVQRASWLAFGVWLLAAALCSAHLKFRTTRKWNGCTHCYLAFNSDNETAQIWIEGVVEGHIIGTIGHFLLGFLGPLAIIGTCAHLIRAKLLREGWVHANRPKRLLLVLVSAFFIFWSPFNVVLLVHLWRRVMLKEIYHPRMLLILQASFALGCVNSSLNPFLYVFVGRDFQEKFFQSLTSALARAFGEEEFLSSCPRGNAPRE
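GPR32 activation in stably transfected CHO-K1 cells, detected as beta-arrestin recruitment by enzyme-fragment complementation. Compound exposure: 90 min, 37 °C.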
* hit, by the source's call; u = inconclusive; x = no result shown; [ ] = dose if it differs, or a comment. Unless noted, calls come from the whole dose curve; as a rule, active = well fitted curve in the direction sought with a large enough effect; inconclusive = small, poorly fitted or top-dose-only effect, or another doubt; inactive = no such curve, though single readings can be large; an effect the other way counts as inactive or inconclusive.

SMILES	HTT promoter inh	HTT-AS act	DRV1 agonist
CCCCC/C(C=O)=C\c1ccccc1	2.7%	2.7%	0.0
CCCOc1ccccc1C(=O)N1CCC(c2nc3ccccc3s2)CC1	u	2.0%[11.5 µM]	104.2*
CC(C)(C)c1ccc(-c2nc3cc(NC(=O)c4cccc(Br)c4)ccc3o2)cc1	-7.2%	-4.4%	2.0
C[C@@H]1CCN(C(=O)[C@H](CCCN=C(N)N)NS(=O)(=O)c2cccc3c2NC[C@H](C)C3)[C@@H](C(=O)O)C1	-2.0%	-3.7%	-5.6
CCN(C(=O)CSc1nc2ccccc2n1CC(=O)Nc1cccc(C#N)c1)c1ccccc1	u	-44.5%	-25.5
COc1cccc(CNS(=O)(=O)c2ccc3c(c2)C(C(C)C)C(=O)N3)c1 (configuration not stated)	u	-26.1%	75.8*
Nc1ncnc2c1c(-c1cnc3[nH]ccc3c1)nn2C1CCCC1	u	-37.7%	x
CCOc1cccc(C(=O)Nc2ccc3oc(-c4ccncc4)nc3c2)c1	u	-24.5%	u
CC(=O)c1ccc(NC(=O)CC2Oc3ccc(C)cc3NC2=O)cc1 (configuration not stated)	-15.0%	-19.2%	64.8*
O=C(NCCc1csc(-c2cccnc2)n1)c1ccc(F)c(F)c1	-31.3%	-31.2%	u
N[C@H]1C[C@H]1c1ccc(-c2cccc(O)c2)cc1	9.5%	x	x
CCc1ccccc1Nc1cc(C(=O)NCCCN(C)C2CCCCC2)c2ccccc2n1	-21.4%	-26.4%	78.5*
CC[C@]1(O)C[C@H]2CN(CCC3=c4ccccc4=N[C]3[C@@](C(=O)OC)(c3cc4c(cc3OC)N(C)[C@H]3[C@@](O)(C(N)=O)[C@H](O)[C@]5(CC)C=CCN6CC[C@]43[C@@H]65)C2)C1	u	-33.1%	x
CCCCCN(CCC12CC3CC(CC(C3)C1)C2)C(=O)NCCCc1ccncc1	-5.2%	-5.7%	x
CCOc1ccc(-c2nc(CSCC(=O)NCc3ccc(Cl)cc3)c(C)o2)cc1	u	-51.1%	-2.2
COc1ccc(Cl)cc1C1CC(=O)Nc2cc3c(cc21)OCCO3 (configuration not stated)	u	-45.7%	-9.6
CC#CCn1c(N2CCC[C@@H](N)C2)nc2c1c(=O)n(Cc1nc(C)c3ccccc3n1)c(=O)n2C	-3.0%	-3.2%	x
CCCCCCCCCCCCCCCCCCOC[C@H](COP(=O)([O-])OCC[N+](C)(C)C)OC	x	x	8.3
Cc1ccc(Nc2nc(C(N)=O)c(NC(=O)c3ccccc3Br)s2)cc1	3.1%	2.6%	60.9*
COC(=O)c1ccc(NC(=O)CCS(=O)(=O)c2ccc(Br)s2)cc1	u	-30.9%	-13.5
COc1ccc(S(=O)(=O)Cc2ccc(C(=O)NC3CCCCC3)o2)cc1	-34.8%	-34.0%	89.3*
CCOCCCN(Cc1ccco1)C(=O)c1cc2c(s1)-c1c(C)cccc1OC2	u	-31.1%	-33.0
CCc1ccc(NC(=O)C2CCCN(S(=O)(=O)c3cccc4nonc34)C2)cc1 (configuration not stated)	-6.2%	-14.9%	89.0*
COc1ccc(-c2cc(C(=O)Nc3c(C)nn(Cc4ccccc4C)c3C)no2)cc1	x	x	24.2
CCc1ccc(NC(=O)c2ccc(F)c(S(=O)(=O)N3CCC4(CC3)OCCO4)c2)cc1	15.8µM*	-24.8%	0.1
SMILES	HTT promoter inh	HTT-AS act	DRV1 agonist
O=C(c1ccc2c(c1)CCN2S(=O)(=O)c1ccccc1)N1CCN(c2cccc(Cl)c2)CC1	u	-8.3%	-15.6
CCCCc1nc2cc(C=CC(=O)NO)ccc2n1CCN(CC)CC	199.3%	u	x
COc1ccc(C)cc1NC(=O)NCc1ccc2c(c1)CCN2C(=O)c1ccccc1	u	-47.8%	-24.3
CC(=O)OCC(=O)[C@@]1(O)CC[C@H]2[C@@H]3CCC4=CC(=O)C=C[C@]4(C)[C@@H]3[C@@H](O)C[C@@]21C	0.4%	-12.4%	x
COc1ccc(NC(=O)Nc2cc(-c3cn4cccnc4n3)ccc2C)cc1	6.8%	1.8%	18.2
COc1cc(C2c3c(-c4cc(C)ccc4O)n[nH]c3C(=O)N2CCCO)ccc1OCCC(C)C (configuration not stated)	u	-34.5%	102.0*
COc1ccc(NC(=O)CSC2=Nc3ccccc3C3=NC(CC(=O)NCc4ccc(F)cc4)C(=O)N23)cc1 (configuration not stated)	-18.8%	-3.5%	-22.7
CC(=O)N1c2c(cc(Br)cc2S(=O)(=O)Nc2ccc(OC(F)(F)F)cc2)CC1C (configuration not stated)	25.1µM*	-62.6%	30.8
O=C(CSc1nc2ccccc2n1Cc1ccccc1F)NCc1ccccc1	u	-17.7%	-9.6
O=C(Nc1ccccc1C(F)(F)F)c1noc2c1CCCC2	x	x	-1.1
CC(C)(C)COc1ccc(-n2cc(C(=O)O)cn2)cc1C#N	u	-77.9%	x
Cc1ccccc1-c1nc(CN2CCCC(C(=O)NCc3ccc(Cl)cc3)C2)c(C)o1 (configuration not stated)	-8.7%	-15.4%	23.3
Cc1cc(CS(=O)(=O)c2ccccc2)cc(OCc2ccc(CN3CCC[C@H]3CO)cc2)c1	3.1%	-2.3%	x
Nc1nc(-c2nn(Cc3ccccc3F)c3ncccc23)nc(N)c1N1CCOCC1	-6.4%	-17.4%	x

Screening data (PubChem)
